Consider three molecules from PubChem BioAssay (NCATS).

Inconclusive results are not listed. The source made the active and inactive calls. Calls follow the shape of the full dose curve.

What all share (conditions): outcome: dose series up to 57.1 µM unless noted
The nature of assay [1]: Primary qHTS for Huh7 cytotoxicity: counterscreen for inhibitors of MERS-S pseudotyped particle cell entry (AID 1479147). (Quantitative high-throughput screening tests each substance at several concentrations.)
The nature of assay [2]: Primary qHTS for inhibitors of MERS-S pseudo-typed particle cell entry (AID 1479149). Also: nearly all actives have a fitted effect of over 60% in size.
Assay [3] can be described thus: Primary qHTS for inhibitors of SARS-S pseudo-typed particle cell entry (AID 1479145). Also: series mostly up to about 57 µM; nearly all actives have a fitted effect of over 45% in size.

For `CCC(=O)O[C@@](Cc1ccccc1)(c1ccccc1)[C@@H](C)CN(C)C`, the result in assay [1] and in assay [2] was inactive.

As to `C[N+]1(C)CCCCC1COC(=O)C(O)(c1ccccc1)c1ccccc1` (configuration not stated), the result in assay [3], in assay [1] and in assay [2] was inactive.

For `C[C@]12CC[C@H](OS(=O)(=O)O)CC1=CC[C@@H]1[C@@H]2CC[C@]2(C)C(=O)CC[C@@H]12`, the call in assay [1] and in assay [2] was inactive.
